# Values joined by “and” are separate entries in the source; they are usually repeats but may differ in a detail not shown here. Equal entries are not always repeated. This is part of a sample that, as a whole, favours compounds with a hit. Of some 83,000 tested, about 20% had one in any assay.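 Compound tested at a single concentration for 48 hours in 96-well plates; a percent growth value below 10 was scored as active.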 A number with no mark means an inactive call. Active and inactive are the calls of the source.
# Test system: HL-60(TB) leukemia
# Test: NCI-60 one-dose screen, 48 h (100 = growth as untreated, 0 = no growth, -100 = all killed)
# Settings: 10 µM unless noted
row,Compound,growth
1,CN1C/C(=C\c2ccc(O)cc2O)c2[o+]c3cc(O)ccc3cc2C1,46.8%
2,Cc1nc(Nc2ccccn2)sc1C(=O)CC(SCC(=O)Nc1ccc(Cl)cc1)c1ccccc1F (stereo not drawn),14%
3,CCOC(=O)/C=C/c1cccc2c1C(=O)NC(C)(c1cc3cc(Br)ccc3oc1=O)N2 (stereo not drawn),27.3%
4,O=c1[nH]n(C(=S)N/N=C/c2ccccc2Cl)c(=O)c2ccccc12,-6.48% (active)
5,CSc1ccc(NC(=O)c2ccc3nnn(/C(C#N)=C/c4ccccn4)c3c2)cc1,2.93% (active)
6,O=C(CSc1nnc(-c2c[nH]c3ccccc23)n1-c1ccccc1)Nc1ccc(C(=O)/C=C/c2ccccc2Cl)cc1,78%
7,CSc1ccc(C(=O)Nc2ccc3nn(/C(C#N)=C/c4ccccn4)nc3c2)cc1,-21.9% (active)
8,COc1ccc(-c2cc(C(=O)N=Nc3c(O)[nH]c4ccc(Br)cc34)c3ccccc3n2)cc1,21.1%
9,COc1cc(C2CC(c3cc(OC)c(OC)c(OC)c3)=NN2c2ccccc2)ccc1OCc1ccc(C)cc1 (stereo not drawn),101%
10,COC1=C[C@]23CCC(=O)N2CCc2cc4c(cc2[C@@H]3[C@@H]1OC(=O)[C@H](C)O)OCO4,-28.6% (active)
11,COc1cc(/C=N/NC(=O)c2ccc(OCc3nc4ccc(Cl)cc4[nH]3)cc2)cc(OC)c1OC,28.2%
12,COc1cc(CNC(=O)C[C@H](C)CCC=C(C)C)ccc1OCc1cn(-c2cccc(C(F)(F)F)c2)nn1,96.3%
13,COc1ccc(C2CC(c3ccc(S(=O)(=O)NCCNc4nc(Nc5ccc(F)cc5)nc(N(C)C)n4)cc3)=Nc3c(N)nc(N)nc3N2)cc1 (stereo not drawn),52.5%
14,CCOc1ccc(/C=N/NC(=O)Cn2nc(Cc3ccc(OC)cc3)c3onc(C)c3c2=O)cc1,57.5%
15,O=C(Nc1ccc(S(=O)(=O)N2CCCCC2)cc1)C(Cl)Cl,120%
16,CC(C)C(C(=O)O)n1c(O)c(/C=C2/C=c3cc4c(cc3=NC2=O)OCO4)sc1=S (stereo not drawn),105%
17,CC1CN(c2oc(-c3ccc([N+](=O)[O-])cc3)nc2C#N)CC(C)O1 (stereo not drawn),95%

row,Compound,growth
1,O=C(CSc1nnc(-c2ccc(-c3nc4ccccc4[nH]3)cc2)o1)Nc1ccc(Br)cc1,43.1%
2,COc1ccc(NC(=O)Nc2ccc(OCC(=O)N=Nc3c(O)[nH]c4ccc([N+](=O)[O-])cc34)cc2)cc1,99%
3,CC1(c2ccccc2)NC(=O)N(CC(=O)Nc2ccc(C(=O)/C=C/c3ccc(Br)cc3)cc2)C1=O (stereo not drawn),20.8%
4,COc1ccc2[nH]cc(-c3nnc(N)nc3-c3cn(C)c4ncc(Br)cc34)c2c1,35%
5,N#Cc1ccc(-c2nn(-c3ccc(C(=O)O)cc3)cc2CNc2ccc(Cl)cc2)cc1,87.8%
6,CC(C)(C)c1ccc(NCc2cn(-c3ccc(C(=O)O)cc3)nc2-c2ccc(C#N)cc2)cc1,3.14% (active)
7,CCCCC[C@@H]1C/C=C(\C)[C@@H](O)C(C)(C)C(=O)[C@@H](C)/C=C(\C)[C@@H]2C[C@H](O)C[C@](O)(CC(=O)O1)O2,11.8%
8,C#CCOc1cc(N(CC)CC)ccc1C(C(=O)NC(C)(C)C)N(C(=O)C1CCc2cc(F)ccc2O1)c1ccc(F)cc1 (stereo not drawn),3.9% (active)
9,CSc1ccccc1NC(=O)c1ccc2nnn(/C(C#N)=C/c3ccccn3)c2c1,-31.5% (active)
10,O=c1[nH]c2ccccc2cc1CSc1ccc(Nc2nccc(-c3ccc(Cl)cc3)n2)cc1,74.8%
11,COc1ccc2[nH]c(O)c(N=Nc3nc(-c4ccccc4)cs3)c2c1,71.6%
12,CSc1ccc(OCc2nc3ccccc3n2-c2cccc(NS(C)(=O)=O)c2)cc1,115% and 105%
13,O=C1Nc2cc(-c3ccc(NS(=O)(=O)c4ccc(F)c(Cl)c4)cc3)ccc2/C1=C/c1ccc[nH]1,46.9%
14,COc1cc(C2CC(c3cc(OC)c(OC)c(OC)c3)=NN2C(C)=O)ccc1OCc1ccccc1 (stereo not drawn),21.5%
15,COc1ccc(-c2cc(C(=O)N=Nc3c(O)[nH]c4ccc(Cl)cc34)c3ccccc3n2)cc1OC,109%
16,CN1CCN(C(=O)Oc2cc3c(c4ccccc24)[C@H](CCl)CN3C(=O)c2cc3cc(OCCCN4CCC4)ccc3[nH]2)[C@@H]2CSSC[C@H]21,-25.8% (active)
